Measured values taken from PubChem BioAssay (NCI).
Compounds without any hit were thinned out: in the full panel of roughly 83,000, 20% have a hit.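 The test compound was applied at a single concentration to cells in 96-well plates for 48 hours, and percent growth was recorded.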 The source made the active and inactive calls. The calls were made as follows: active = growth percent below 10; inactive = the rest.

These compounds were tested on MDA-MB-468 breast (assay: NCI-60 one-dose screen, 48 h (100 = growth as untreated, 0 = no growth, -100 = all killed)). Settings: 10 µM unless noted.

With `COc1cc(C)c(Cl)cc1C1=NN(c2ccc(S(N)(=O)=O)cc2)C(/C=C/c2ccccc2)C1` (centres undefined) as the compound, how does the growth read?
The growth was 41.2% (inactive).

How did the growth turn out when `Nc1nonc1-c1nc2ccccc2n1Cc1ccc(F)cc1` was run?
Its growth is 23.6% (inactive).

With `O=C(Nc1ccc2ncnc(Nc3cccc(C(F)(F)F)c3)c2c1)c1cccs1` as the compound, how does the growth read?
Its growth is -2.49% (active).

Which growth does the source give for `ClC1=C(Cl)C(=C2C(Cl)=C(Cl)C(Cl)=C2Cl)C(Cl)=C1Cl` here?
The growth was 114% (inactive).

With `CCn1cc(Cc2cc(C(=O)Nc3cc4cc(OC)c(OC)cc4c(C)n3)ccc2Cl)cn1` as the compound, how does the growth read?
Its growth is 35.5% (inactive).

For `CCN1/C(=C/C=C/C=C/c2sc3ccccc3[n+]2CC)Sc2ccccc21`, which growth is on record?
The growth was -81% (active).

Which growth does the source give for `NS(=O)(=O)c1ccc(CCn2c(SCC(=O)c3ccc(Cl)cc3)nc3ccccc3c2=O)cc1` here?
The growth was 105% (inactive).

For `COc1ccc(/C=C(/C2=NCCN2)n2ccc3ccccc32)cc1`, which growth is on record?
Its growth is 89.6% (inactive).

For `CCCCn1c(=O)c(/C=C/C(=O)/C=C/c2ccc(OC)cc2)cc2cc(Cl)ccc21`, which growth is on record?
The growth was 86.1% (inactive).

`C=C1C(=O)O[C@H]2[C@H]1CC/C(COC(=O)n1ccnc1)=C\CC[C@@]1(C)O[C@@H]21` was tested. Which growth did it give?
The growth was 79.7% (inactive).

How did the growth turn out when `O=C(/C=C/C12c3ccccc3C(c3ccccc31)C1C(=O)NC(=O)C12)c1cccs1` (centres undefined) was run?
The growth was 45.8% (inactive).

How did the growth turn out when `CCOC(=O)c1sc(Nc2ncccn2)nc1-c1ccccn1` was run?
The growth was 10.4% (inactive).

Which growth does the source give for `C=C(C)C1CCC2(C(=O)O)CCC3(C)C(CCC4C5(C)CCC(OC(=O)NCc6ccccc6)C(C)(C)C5CCC43C)C12` (centres undefined) here?
Its growth is 35.3% (inactive).

Which growth does the source give for `Cc1c(Cl)cc(Cl)c(N)c1Cl` here?
The growth was 111% (inactive).
